In PubChem BioAssay (Tox21) one finds Potency and fluorescence, % of fluorescent control data, which are given here for 40 compounds.

A number with no mark means an inactive call. A call without a number means that no potency is given here. Active and inactive are the calls of the source. Calls come from the whole dose curve; as a rule, active = well fitted curve in the direction sought with a large enough effect in the repeat runs; inconclusive = weak or mixed curves; inactive = flat fitted curve, though single readings scatter.

A short description of the experiment: qHTS assay to test for compound auto fluorescence at 590 nm (red) in HEK293 cell free culture (AID 720683). The conditions noted are these: cell-free medium autofluorescence, Ex540/Em590 red; series mostly up to 91.3 µM. An excerpt:
U.S. Tox21 Program National Center for Advancing Translational Sciences [NCATS] NIH Chemical Genomics Center [NCGC] U.S. Environmental Protection Agency [EPA] National Institutes of Environmental Health Sciences [NIEHS] National Toxicology Program [NTP] U.S. Food and Drug Administration [FDA] Tox21 Assay Overview: Compound auto fluorescence often interferes with screening of the compound library against various biological targets and signaling pathways. Some of these compounds may have fluorophoric properties. Such properties may interfere with the assay outputs resulting in false positives and/or negatives. To decrease such complications and ensure the compound activities are relevant in terms of biological response, the Tox21 10K compound library was screened for auto fluorescence. From the fluorophores used as reporter signals in our screening assays, the auto fluorescence equivalencies of compounds against three fluorophores have been evaluated: Triamterene, Fluorescein and Rose Bengal sodium for blue, green and red fluorescence, respectively. The fluorescence intensities were measured using Excitation/Emission wavelengths at 405/460nm, 485/535nm and 540/590nm for blue, green and red labels, respectively. This assay includes the red fluorescence data.
Tox21 Assay Protocol Summary: 5 uL of culture medium (DMEM containing 10% FBS) per well was dispensed into black wall/clear bottom 1536-well plates using a Multidrop Combi Dispenser (ThermoFisher Scientific, Waltham, MA). After 23 nL compound or DMSO vehicle was transferred into assay plate by a pintool work station (Kalypsys, San Diego, CA), fluorescence intensities in the assay plates were measured by an Envision (PerkinElmer, Shelton, CT) plate reader using three labels for measuring blue, green and red fluorescence at […] 460, 535 and 590nm respectively.
Take `C=CCCCCCCC=C`: the Potency result was “inactive”.

Take `C[n+]1c2cc(N)ccc2cc2ccc(N)cc21` (tested in a mixture with another compound): the Potency entry was “inactive”. As for `CCN(CC)CCNc1ccc(CO)c2sc3ccccc3c(=O)c12`, the Potency result was “inactive”. On the same count and under the same terms, under `Cc1oc(-c2ccccc2)nc1CCOc1ccc(C[C@H](Nc2ccccc2C(=O)c2ccccc2)C(=O)O)cc1` stands “inactive”.

`CCCCCCCOC(=O)c1ccc(O)cc1`: the Potency entry is “inactive”. For the compound `C=CC(C)(CCC=C(C)C)OC(=O)/C=C/c1ccccc1` (stereo not given), the Potency entry is “inactive”. On the same count and under the same terms, as for `Clc1ccc(C(c2ccccc2Cl)C(Cl)Cl)cc1` (stereo not given), the entry is “inactive”. On the same count and under the same terms, as for `CC1CCCNC1` (stereo not given), the entry is “inactive”; as for `O=S(=O)(O)CCCN1CCOCC1`, “inactive”. For the compound `CCOC(=O)[C@@](C)(N)Cc1ccc(O)c(O)c1`, the fluorescence, % of fluorescent control is 0.256% [at 18.6 µM]. Regarding `CCCCCCCC/C=C\CCCCCCCC(=O)NCc1ccc(O)c(OC)c1`, the Potency entry is “inactive”. Still for that read-out and setting: under `CC(C)OC(=O)c1cc(C(=O)OC(C)C)cc([N+](=O)[O-])c1` stands “inactive”.

Take `CC1(C)C(=O)N(Br)C(=O)N1Br`: the Potency entry is “inactive”. Still for that read-out and setting: as for `CCN=C1C=CC(=C(c2ccc(N(CC)CC)cc2)c2ccc(N(CC)CC)cc2)c2ccccc21`, the entry is “inactive”; as for `CCCCCCCCCCCCCOP(=O)(O)O`, “inactive”; as for `Nc1ncnc2c1ncn2[C@@H]1O[C@H](COP(=O)(O)O)[C@@H](O)[C@H]1O`, “inactive”. Same read-out and setting: as for `Cc1cccc(Br)c1`, the entry is “inactive”. Consider `Cc1cccc(C)c1NC(=O)CN1CCN(CCCC(c2ccc(F)cc2)c2ccc(F)cc2)CC1`, for which the fluorescence, % of fluorescent control was -0.297% [at 18.6 µM].

Regarding `C=CC(=O)OCCC#N`, the Potency entry is “inactive”. Turning to `CC(C)(C)CC(C)(C)c1ccccc1O`, the Potency entry is “inactive”.

With `C1CC(COCC2CO2)CCC1COCC1CO1` (stereo not given), the Potency entry is “inactive”. Still for that read-out and setting: as for `C/C=C/C=N/NC(=O)c1ccncc1`, the entry is “inactive”; as for `C[C@]12CC[C@H]3C(=CCc4cc(O)ccc43)[C@@H]1CCC2=O`, “inactive”; as for `CCCCCCOc1cc(C)c(O)c(C)c1C`, “inactive”. Same read-out and setting: as for `Cc1cc(Nc2ccc(O)cc2)ccc1N`, the entry is “inactive”. For the compound `CC(O)C#CC(C)O` (stereo not given), the Potency entry is “inactive”. For `CNCC[C@H](Oc1cccc2ccccc12)c1cccs1`, the Potency entry is “inactive”. Still for that read-out and setting: as for `Nc1ccc2cc3ccc(N)cc3nc2c1`, the entry is “inactive”; as for `O=C1NCCN1CCN1CCC(c2cn(-c3ccc(F)cc3)c3ccc(Cl)cc23)CC1`, “inactive”. On the same count and under the same terms, as for `C(=C/c1ccccc1)/c1ccccc1`, the entry is “inactive”.

Turning to `CNC(=O)c1cc(Oc2ccc(NC(=O)Nc3ccc(Cl)c(C(F)(F)F)c3)cc2)ccn1`, the Potency entry was “inactive”. Same read-out and setting: as for `Cc1nc(Nc2ncc(C(=O)Nc3c(C)cccc3Cl)s2)cc(N2CCN(CCO)CC2)n1`, the entry is “inactive”; as for `CCCCCCCCCC(=O)N(C)C`, “inactive”. As for `C=CC(=O)OCC(O)COc1ccccc1` (stereo not given), the Potency result was “inactive”. For `CCCCCCCC/C=C\CCCCCCCC(=O)N(C)CC(=O)O`, the Potency entry was “inactive”. On the same count and under the same terms, as for `O=C(Oc1ccccc1)c1cccc(C(=O)Oc2ccccc2)c1`, the entry is “inactive”; as for `CN1[C@@H]2CC[C@@H]1CC(OC(=O)C(CO)c1ccccc1)C2` (stereo not given in full), “inactive”; as for `CCCCNc1c(C(=O)OCC)c(C)nc2c1cnn2CC`, “inactive”. The same measure, in the same setting: as for `NC(=O)c1ccccc1N`, the entry is “inactive”; as for `CCCC(CC)CCCCCCCN` (stereo not given), “inactive”.
